Data as given in PubChem BioAssay.
Unmarked numbers belong to inactive results. For some assays here: Measured potencies and affinities stand elsewhere. Active and inactive are the calls of the source. Unless noted, how the calls were made is not given here.

How the values were obtained:
[1] = antimalarial activity against Dd2 strain (AID 2302;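 active means growth inhibition above 50% at the single 2 µM test dose, taken to imply half-maximal potency below 2 µM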;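 further: 0% = DMSO untreated growth and 100% = chloroquine plus artemisinin killed control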); details: P. falciparum Dd2 in RBCs, LDH growth readout, 72 h; at 2 µM; hits give high values
[2] = human hepatoma cell viability loss – ATP luminescence, cytotoxicity control for P. falciparum antimalarial project, primary screen (AID 2303;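 active means inhibition above 50%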;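 further: 0% = DMSO wells and 100% = digitonin-killed cells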); details: HepG2 viability, 24-48 h, at 10 µM, hits give high values
[3] = target: L-lactate dehydrogenase (Plasmodium falciparum (isolate CDC / Honduras)) (UniProt Q27743); test: PfLDH activity inhibition – cell lysate, 3D7 strain, counter-screen for P. falciparum growth inhibition project (AID 2304);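 further: 0% = vehicle and 100% = reference inhibitor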; details: P. falciparum 3D7 crude extract, LDH APAD/NBT absorbance; at 2 µM; hits give high values
[4] = inhibition of 3D7 malaria parasite growth – strain 3D7 (AID 2306);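 further: 0% = DMSO wells and 100% = chloroquine plus artemisinin control wells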; details: P. falciparum 3D7 erythrocytic growth, LDH absorbance, 72 h; at 2 µM; hits give high values
[5] = target: Calcium-dependent protein kinase 1 (Plasmodium falciparum (isolate 3D7)) (UniProt P62344); test: PfCDPK1 kinase inhibitors, biochemical, TCAMS library (AID 1159585; cut-off not given, nearly all actives have IC50 up to about 0.98 µM;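 further: inhibitors leave more ATP so luminescence rises with inhibition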); details: recombinant PfCDPK1, Kinase-Glo ATP depletion luminescence
[6] = target: Plasmodium falciparum protein kinase 6 (PK6, PF3D7_1337100) (UniProt Q8IDW1); test: PfPK6 kinase inhibitors, biochemical, TCAMS library (AID 1159586); details: recombinant PfPK6, Kinase-Glo ATP depletion luminescence
[7] = target: Protein kinase 7 (PK7), Plasmodium falciparum 3D7 (PF3D7_0213400) (UniProt Q7YTF7); test: inhibition of Plasmodium PK7 catalytic activity – biochemical, TCAMS antimalarial set, Kinase-Glo luminescence (AID 1159587); details: recombinant PfPK7, Kinase-Glo ATP depletion luminescence
[8] = target: Calcium-dependent protein kinase 4 (Plasmodium falciparum (isolate 3D7)) (UniProt Q8IBS5); test: PfCDPK4 kinase inhibitors, biochemical, TCAMS library (AID 1159588; cut-off not given, nearly all actives have IC50 up to about 0.91 µM); details: recombinant PfCDPK4, Kinase-Glo ATP depletion luminescence
Sequence of Calcium-dependent protein kinase 4 (Plasmodium falciparum (isolate 3D7)) (Q8IBS5 whole entry, looked up): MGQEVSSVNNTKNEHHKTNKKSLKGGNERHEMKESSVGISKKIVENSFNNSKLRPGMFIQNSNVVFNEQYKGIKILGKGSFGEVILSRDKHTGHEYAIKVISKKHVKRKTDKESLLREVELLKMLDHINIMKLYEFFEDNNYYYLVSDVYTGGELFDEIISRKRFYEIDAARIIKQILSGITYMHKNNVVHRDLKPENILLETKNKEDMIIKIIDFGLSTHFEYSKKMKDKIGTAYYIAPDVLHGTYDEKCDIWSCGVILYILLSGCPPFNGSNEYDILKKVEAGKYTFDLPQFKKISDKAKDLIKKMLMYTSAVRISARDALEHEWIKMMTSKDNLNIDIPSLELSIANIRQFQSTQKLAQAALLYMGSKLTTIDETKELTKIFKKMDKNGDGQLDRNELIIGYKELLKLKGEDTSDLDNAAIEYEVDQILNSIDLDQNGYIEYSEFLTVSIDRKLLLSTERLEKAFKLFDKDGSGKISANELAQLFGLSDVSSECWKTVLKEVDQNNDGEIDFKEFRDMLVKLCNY

Sequence of L-lactate dehydrogenase (Plasmodium falciparum (isolate CDC / Honduras)) (Q27743 whole entry, looked up): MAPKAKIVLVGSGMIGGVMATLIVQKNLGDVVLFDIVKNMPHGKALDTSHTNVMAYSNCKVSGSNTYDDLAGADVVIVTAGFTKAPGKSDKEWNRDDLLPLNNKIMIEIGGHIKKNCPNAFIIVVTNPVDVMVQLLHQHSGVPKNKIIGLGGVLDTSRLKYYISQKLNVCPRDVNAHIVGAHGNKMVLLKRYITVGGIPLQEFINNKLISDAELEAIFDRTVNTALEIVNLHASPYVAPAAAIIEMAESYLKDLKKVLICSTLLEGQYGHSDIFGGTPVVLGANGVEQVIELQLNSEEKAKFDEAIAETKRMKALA
Sequence of Plasmodium falciparum protein kinase 6 (PK6, PF3D7_1337100) (Q8IDW1 1-305): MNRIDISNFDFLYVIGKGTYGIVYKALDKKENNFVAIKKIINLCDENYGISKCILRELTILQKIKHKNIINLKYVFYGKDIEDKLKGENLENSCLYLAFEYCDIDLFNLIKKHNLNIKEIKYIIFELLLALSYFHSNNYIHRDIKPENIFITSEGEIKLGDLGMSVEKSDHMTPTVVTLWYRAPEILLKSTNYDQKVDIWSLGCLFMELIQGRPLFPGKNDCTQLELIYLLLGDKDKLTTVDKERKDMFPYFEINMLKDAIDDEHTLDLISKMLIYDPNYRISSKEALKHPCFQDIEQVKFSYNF
Sequence of Calcium-dependent protein kinase 1 (Plasmodium falciparum (isolate 3D7)) (P62344 whole entry, looked up): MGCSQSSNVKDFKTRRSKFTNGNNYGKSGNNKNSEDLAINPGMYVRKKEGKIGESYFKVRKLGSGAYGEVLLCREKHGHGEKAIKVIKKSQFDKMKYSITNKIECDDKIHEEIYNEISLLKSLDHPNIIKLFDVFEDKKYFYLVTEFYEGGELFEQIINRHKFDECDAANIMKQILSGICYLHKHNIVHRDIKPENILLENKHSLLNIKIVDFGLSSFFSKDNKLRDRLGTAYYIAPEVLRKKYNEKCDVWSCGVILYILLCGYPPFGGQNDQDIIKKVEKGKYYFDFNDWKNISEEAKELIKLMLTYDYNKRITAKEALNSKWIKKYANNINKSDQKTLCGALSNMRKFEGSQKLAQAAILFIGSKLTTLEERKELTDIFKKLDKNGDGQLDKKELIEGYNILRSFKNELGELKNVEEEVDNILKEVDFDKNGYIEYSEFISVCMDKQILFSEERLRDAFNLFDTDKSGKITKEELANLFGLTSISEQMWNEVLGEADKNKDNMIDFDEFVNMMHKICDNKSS
Sequence of Protein kinase 7 (PK7), Plasmodium falciparum 3D7 (PF3D7_0213400) (Q7YTF7 1-343): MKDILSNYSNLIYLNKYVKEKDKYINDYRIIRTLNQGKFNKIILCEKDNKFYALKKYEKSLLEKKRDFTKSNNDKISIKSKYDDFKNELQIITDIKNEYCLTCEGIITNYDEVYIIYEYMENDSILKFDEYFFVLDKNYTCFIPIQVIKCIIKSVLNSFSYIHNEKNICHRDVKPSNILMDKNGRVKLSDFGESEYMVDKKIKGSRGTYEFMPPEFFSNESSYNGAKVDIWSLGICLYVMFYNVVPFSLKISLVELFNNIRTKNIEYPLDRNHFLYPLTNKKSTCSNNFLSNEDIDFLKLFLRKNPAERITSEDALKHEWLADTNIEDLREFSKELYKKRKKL

Compound | growth inhibition [1] | inhibition [2] | inhibition [3] [%] | growth inhibition [4] | outcome [5] | outcome [6] | outcome [7] | outcome [8]
CCOc1ccc(NC(=O)c2ccc(NCCCN3CC(C)CC(C)C3)c([N+](=O)[O-])c2)cc1 (stereo not given) | 60% (active) | 3% | -4 | 101% (active) | inactive | inactive | inactive | inactive
CCN(CC)CCN(Cc1ccc(-c2ccc(C(F)(F)F)cc2)cc1)C(=O)Cn1c(SCc2ccc(F)c(F)c2F)nc(=O)c2c1CCC2 | 96% (active) | 100% (active) | -4 | 91% (active) | inactive | inactive | inactive | inactive
CCN(CC)S(=O)(=O)c1ccc(C(C)NC(=O)c2ccccc2COc2ccccc2)cc1 (stereo not given) | 89% (active) | -3% | 4 | 100% (active) | inactive | inactive | inactive | inactive
O=C(NC1CCC(N2CCCC(OCc3ccccc3)C2)CC1)c1cc2ccccc2[nH]1 (stereo not given) | 11% | 38% | -1 | 94% (active) | inactive | inactive | inactive | inactive
COc1c(C2CCN(CCCCNC(=O)c3ccc(-c4ccc(C#N)cc4)nc3)CC2)ccc2c1CCCC2 | 67% (active) | 54% (active) | -2 | 95% (active) | inactive | inactive | inactive | inactive
Oc1ccc(CCNc2nc(NCc3ccccc3-c3ccccc3)nc(N3CCCNCC3)n2)cc1 | 20% | 26% | -5 | 95% (active) | inactive | inactive | inactive | inactive
NC(N)=Nc1nccc(NCc2ccccc2)n1 | 48% | 95% (active) | -1 | 88% (active) | inactive | inactive | inactive | inactive
CC(Cc1ccc(CN(CC(N)=O)Cc2ccc(CC(C)NCCc3cccc(Cl)c3)cc2)cc1)NCCc1cccc(Cl)c1 (stereo not given) | 68% (active) | 26% | 2 | 95% (active) | inactive | inactive | inactive | inactive
C=CCOC(=O)N1CCC(CNCc2cccc(-c3ccc(-c4nc5c(C)cccc5[nH]4)cc3)c2)C1 (stereo not given) | 82% (active) | 24% | 1 | 103% (active) | inactive | inactive | inactive | inactive
Cc1nc2ccc(/C=C/C(=O)NC3CCC(CCN4CCc5ccc(C#N)cc5CC4)CC3)cc2[nH]1 (stereo not given) | 21% | 7% | -2 | 88% (active) | inactive | inactive | inactive | inactive
CC(C)N1CCC(N(Cc2ccc(-c3ccc(C(F)(F)F)cc3)cc2)C(=O)Cn2c(CCc3cccc(F)c3F)cc(=O)c3cn(C)nc32)CC1 | 78% (active) | 100% (active) | 6 | 89% (active) | inactive | inactive | inactive | inactive
Cc1cc(CNCC2CCC(CNCCCc3ccccc3)CC2)ccc1O (stereo not given) | 0% | 25% | 7 | 101% (active) | inactive | inactive | inactive | inactive
CC1(C)CCC(C)(C)c2c1ccc(C1CCN(CCCCNC(=O)c3ccc(-c4ccc(C#N)cc4)cc3)CC1)c2OCC(N)=O | 100% (active) | 99% (active) | -3 | 102% (active) | inactive | inactive | inactive | inactive
O=C(CC1CCCC1)Nc1ccc2c(c1)CCC2 | -2% | -1% | 2 | 93% (active) | inactive | inactive | inactive | inactive
COc1ccc2nccc([C@@H](O)CN3CCC(NCc4nc5c(OCc6ccccc6)cccc5[nH]4)CC3)c2c1 | 34% | 6% | 3 | 101% (active) | inactive | inactive | inactive | inactive
COc1cc2nc(N3CCC(CNC(=O)/C=C/c4cccc(C)c4)CC3)nc(N)c2cc1OC | 68% (active) | 16% | -8 | 101% (active) | inactive | inactive | inactive | inactive
C[C@H](Cc1ccc(OCCCCCCCOc2ccc(C[C@@H](C)NC[C@H](O)c3cccc(Cl)c3)cc2)cc1)NC[C@H](O)c1cccc(Cl)c1 | 97% (active) | 99% (active) | -6 | 99% (active) | inactive | inactive | inactive | inactive
CC(C)c1ccc(NC(=O)c2ccc(C(=O)NC3CCN(Cc4ccccc4)CC3)cc2)cc1 | 7% | 30% | -3 | 88% (active) | inactive | inactive | inactive | inactive
COC(=O)c1ccc2c(c1)nc(Nc1cccc(F)c1)n2CC(O)c1ccccn1 (stereo not given) | 96% (active) | -7% | -1 | 99% (active) | inactive | inactive | inactive | inactive
Cn1ccc2c3c(N)nc(N)nc3ccc21 | 17% | 59% (active) | 6 | 91% (active) | inactive | inactive | inactive | inactive

Compound | growth inhibition [1] | inhibition [2] | inhibition [3] [%] | growth inhibition [4] | outcome [5] | outcome [6] | outcome [7] | outcome [8]
COc1ccc2ncc(F)c(CCN3CCC(NCc4cc(F)c5c(c4)OCCO5)CC3)c2n1 | 67% (active) | 15% | -5 | 100% (active) | inactive | inactive | inactive | inactive
COc1ccc(Nc2nccc(N3CCC(NC(=O)Nc4cccc(OC)c4)C3)n2)cc1 (stereo not given) | 48% | 23% | -1 | 99% (active) | inactive | inactive | inactive | inactive
c1ccc(CNCc2cccc(-c3ccc(-c4nc5ccccc5[nH]4)s3)c2)cc1 | 63% (active) | 8% | 3 | 95% (active) | inactive | inactive | inactive | inactive
NC(N)=Nc1ccc(OCCCCCOc2ccc(N=C(N)N)cc2)cc1 | 100% (active) | 12% | -1 | 99% (active) | inactive | inactive | inactive | inactive
O=c1cc(NCCCNCc2cccc(I)c2)[nH]c2ccccc12 | 9% | 10% | -1 | 90% (active) | inactive | inactive | inactive | inactive
Cc1cc(NN=Cc2ccccc2F)c2cc(F)ccc2n1 | 97% (active) | 9% | -5 | 101% (active) | inactive | inactive | inactive | inactive
Cc1ccc2c(O)c([N+](=O)[O-])c(=O)[nH]c2c1 | -1% | 3% | -4 | 98% (active) | inactive | inactive | inactive | inactive
O=C1CCCN1CCCNCc1ccc(-c2ccc(-c3nc4ccc(F)cc4[nH]3)s2)cc1 | 91% (active) | 19% | 0 | 100% (active) | inactive | inactive | inactive | inactive
N#Cc1ccc2c(c1)CCN(CCC1CCC(NC(=O)c3cc4cccc([N+](=O)[O-])c4[nH]3)CC1)C2 (stereo not given) | 28% | -4% | -5 | 100% (active) | inactive | inactive | inactive | inactive
CC(C)CNCc1ccc(OCc2cccc(COc3ccc(CNCC(C)C)cc3I)c2)c(I)c1 | 84% (active) | 23% | -4 | 98% (active) | inactive | inactive | inactive | inactive
COc1cc(F)c2ncc(Cl)c([C@H](O)CN3CCC(NCc4ccc5c(n4)NC(=O)CO5)CC3)c2c1 | 99% (active) | 14% | -1 | 99% (active) | inactive | inactive | inactive | inactive
COc1cccc(C(=O)N2CCOC(CCN3CCC(c4ccccc4)CC3)(c3ccc(Cl)c(Cl)c3)C2)c1 (stereo not given) | 63% (active) | 38% | -2 | 87% (active) | inactive | inactive | inactive | inactive
O=C(Nc1ccc(N2CCCCC2)c(Cl)c1)c1ncn[nH]1 | 93% (active) | -4% | -6 | 93% (active) | inactive | inactive | inactive | inactive
Cc1cc(NC(=O)c2cccs2)ccc1OC1CCN(Cc2ccc(F)cc2)CC1 | 92% (active) | 7% | -1 | 94% (active) | inactive | inactive | inactive | inactive
Cc1nnc(-c2ccc3ccccc3c2)c2cn(-c3cccc([N+](=O)[O-])c3)nc12 | 67% (active) | 29% | 3 | 91% (active) | inactive | inactive | inactive | inactive
O=C(Nc1ccc(Cn2ncc(N3CCCNCC3)c(Cl)c2=O)cc1)Nc1cc(F)cc(C(F)(F)F)c1 | 44% | 35% | 4 | 101% (active) | inactive | inactive | inactive | inactive
O=S(=O)(c1ccccc1)n1ccc2cc(Nc3ncnc4cc(C#C[C@H]5CCCN5)sc34)ccc21 | 56% (active) | 50% (active) | -3 | 85% (active) | inactive | inactive | inactive | inactive
O=C(NCCCN1CCC(N2CCCCC2)CC1)c1ccc2nc(N3CCCCC3)sc2c1 | 20% | 11% | -1 | 89% (active) | inactive | inactive | inactive | inactive
Cc1cccc2[nH]c(-c3ccc(-c4ccc(NC(=O)Nc5ccsc5)cc4)cc3)nc12 | 70% (active) | 49% | 5 | 101% (active) | inactive | inactive | inactive | inactive
COc1cc(Cc2cnc(N)nc2N)cc(OCCCCC2NC(=O)NC2=O)c1OC (stereo not given) | -1% | 2% | -3 | 94% (active) | inactive | inactive | inactive | inactive
